Experimental data published in PubChem BioAssay AID590 (National Center for Advancing Translational Sciences (NCATS), 2007).
The whole screen tested about 59,000 compounds, of which about 6,500 (11%) were called active. Inconclusive results (about 15%) are left out. No stated cut-off is given here; in the data, active means max dye-equivalent concentration above about 10 nM; inconclusive means mostly about 1.1 nM to 9.6 nM; inactive means weaker than that. The full list was thinned out, with actives kept by preference.

experiment: qHTS Assay for Spectroscopic Profiling in A350 Spectral Region; details: Compound autofluorescence, 340/450 nm, Alexa 350 dye-equivalents; stronger effect = higher value

Compound | max dye-equivalent concentration
Cc1cc(=O)[nH]c(SCc2cc(Cl)ccc2OC(F)F)n1 | inactive
Cc1ccc(C)c(S(=O)(=O)N2CC(=O)Nc3ccccc32)c1 | inactive
CC(C)C(=O)N1CCN(c2nc(-c3ccccc3)c3c(c2C#N)CC(C)(C)OC3)CC1 | 200 nM (active)
COc1ccc(OC)c(C(c2nnnn2C(C)(C)C)N2CCc3ccccc3C2)c1 (stereo unspecified) | inactive
O=C(O)CN(Cc1ccco1)S(=O)(=O)c1ccc(F)cc1 | inactive
CCc1nc(C)cn1S(=O)(=O)c1cc(OC)c(C)cc1C | inactive
COCCn1c(=O)c(-c2cccs2)nc2cnc(N3CCN(C)CC3)nc21 | 17 nM (active)
O=C(Nc1nc2cc3c(cc2s1)OCCO3)c1cccc(S(=O)(=O)N2CCOCC2)c1 | 15 nM (active)
CCCOP(=O)(c1ccc(N(C)C)cc1)C(O)c1cc(OC)c(OC)c(OC)c1 (stereo unspecified) | inactive
CCc1ccc(NC(=O)CSc2nc3ccccc3c(=O)n2CCN2CCOCC2)cc1 | inactive
CCCC(=O)N(CCc1ccccc1)Cc1nc2ccccc2c(=O)[nH]1 | inactive
Cc1ccc(NC(=O)CCN2CCc3ccccc3C2)cc1 | inactive
COc1ccc(-c2noc(CN(C)S(=O)(=O)c3ccc(C)cc3)n2)cc1 | inactive
CCOC(=O)c1c(NC(=O)c2cccs2)sc(C)c1C | 180 nM (active)
CC(=O)Nc1ccc(-c2cn3cccnc3n2)cc1 | 6300 nM (active)
CCOC(=O)c1[nH]c2ccccc2c1N=C(C)N(CC)CC | inactive
COc1ccc2[nH]c(=O)c(CN(Cc3nnnn3CCc3ccccc3)CC3CCCO3)cc2c1 (stereo unspecified) | 300 nM (active)
O=C(O)COc1nsnc1N1CCOCC1 | inactive
Cc1c(S(=O)(=O)O)ccc(N=Nc2c(O)c(C(=O)O)cc3ccccc23)c1Cl | 12 nM (active)
Cc1cc(=O)n2c3c(cccc13)CCC2 | inactive
Nc1ccc(-c2nnc(-c3ccc(-c4ccccc4)cc3)o2)cc1 | 300 nM (active)
Cc1c(O)c(Br)c(C)c(O)c1Br (tested in a mixture with another compound) | inactive

Compound | max dye-equivalent concentration
CCOC(=O)N1CCC(NC(=O)CCc2cn(C)c3ccccc23)CC1 | 470 nM (active)
Cc1c(C(=O)N2CCOCC2)[nH]c2ccc(OCc3ccccc3)cc12 | inactive
COc1ccc(CCN(Cc2cc3cccc(C)c3[nH]c2=O)C(=O)N2CCCC2)cc1OC | inactive
CCN(CC)CCN1C(=O)C(=O)/C(=C(/O)c2ccc(OC)c(OC)c2)C1c1ccccn1 (stereo unspecified) | 42 nM (active)
O=C(c1ccco1)N1CCC[C@@]2(CCN(c3ccccc3)C2)C1 | inactive
Cc1cccc(N2CCN(C(c3ccccc3)c3nnnn3CC3CCCO3)CC2)c1C (stereo unspecified) | inactive
CCOc1cccc(NC(=O)CC#N)c1 | inactive
Cc1ccc(C)c(NC(=O)C2CCCN2C(=O)OC(C)(C)C)c1 (stereo unspecified) | inactive
O=C(Cn1c(-c2ccccn2)nc2ccccc21)NCCN1CCOCC1 | inactive
COc1ccc2c(c1)C(C)=CC(C)(C)N2C(=O)CNCc1ccc2c(c1)OCO2 | inactive
CCN(CC(=O)NCc1cccs1)c1nnnn1-c1ccccc1 | inactive
CCOc1ccc2[nH]c(=O)c(C(c3nnnn3CCOC)N3CCOCC3)cc2c1 (stereo unspecified) | 690 nM (active)
COc1ccccc1Nc1ncc(C(C)=O)c(C)n1 | inactive
COc1ccc(C)cc1-n1nnnc1SCC(=O)c1cc(C)n(Cc2ccco2)c1C | inactive
CC(C)NC(=O)CCCn1c(=S)[nH]c2cc3c(cc2c1=O)OCO3 | inactive
CN1CCN(C(=O)c2ccc(NS(=O)(=O)c3ccccc3)cc2)CC1 | inactive
COc1ccc(CNc2ncncc2-c2ccccc2OC)c(OC)c1 | inactive
O=c1ccn(Cc2ccccc2Cl)cc1 | inactive
COC(=O)c1[nH]c2ccccc2c1NC(=O)CN1CCCc2ccccc21 | inactive
O=C(COc1ccc(S(=O)(=O)NCCc2ccccc2)cc1)N1CCCC1 | inactive
CC(C)=C(NC(=O)c1ccco1)C(=O)NCCc1nc2ccccc2[nH]1 | inactive
CCOC(=O)CNC(=O)CSc1nnc(COc2ccc(Cl)cc2)n1CC | inactive

Compound | max dye-equivalent concentration
Cc1ccc2nc(NCCCNC(=O)c3cnccn3)c(C#N)cc2c1 | 220 nM (active)
O=C(CN1C(=O)CCC1=O)Nc1ccc(S(=O)(=O)N2CCOCC2)cc1 | inactive
C=CCn1c(CC(=O)Nc2cccc(OC)c2)nnc1SCC(=O)NC1CCCCC1 | inactive
CCOc1ccccc1NC(=O)Nc1cc(OC)ccc1OC | inactive
Cc1cc(Cl)ccc1N1C(=O)CC(SCCC(=O)O)C1=O (stereo unspecified) | inactive
O=c1cc(-c2ccccc2)[nH]c2nc(Cl)ccc12 | 69 nM (active)
CCCS(=O)(=O)N1CCC(C(=O)NCCc2ccc(OC)c(OC)c2)CC1 | inactive
COc1ccccc1NC(=O)CSc1nc2sc(C)c(C)c2c(=O)n1Cc1ccco1 | inactive
Cc1ccc(-n2c(SCC(=O)Nc3ccc4c(c3)OCO4)nnc2-c2ccoc2C)cc1 | inactive
Cn1c(C(=O)NCCN2CCc3ccccc3C2)cc2c(=O)[nH]c3ccccc3c21 | inactive
Cc1cccc(N2CCN(S(=O)(=O)c3ccc4c(c3)c(=O)n(C)c(=O)n4C)CC2C)c1 (stereo unspecified) | inactive
COC(=O)N1CCC2(CCCN(Cc3ccccc3OC)C2)CC1 | inactive
CCOc1ccc2nc(NCCNS(=O)(=O)c3ccccc3)c(C#N)cc2c1 | 86 nM (active)
O=c1c(-c2ccc(F)cc2)nc2cnc(N3CCOCC3)nc2n1-c1ccccc1 | 29 nM (active)
CC(Cc1cccs1)NC(=O)NC1CCCCC1 (stereo unspecified) | inactive
CCOC(=O)c1c(C)[nH]c(C)c1C(=O)CSc1nc(N)cc(N)n1 | inactive
Cc1cccc(C)c1NC(=O)CCCSc1nnc(-c2ccco2)n1-c1ccccc1 | inactive
O=C(c1cc(-c2cccs2)on1)N1CCCCC1 | inactive
Cc1cc(Cl)c(S(=O)(=O)NCC2CCCO2)cc1OCC(N)=O (stereo unspecified) | inactive
CN(C)c1ccnc2sc3c(=O)n(Cc4ccccc4)cnc3c12 | 32 nM (active)
CCOC(=O)c1c(C2CC2)csc1NC(=O)CSCc1c(C)noc1C | inactive
CCCN(CCC)CCNC(=O)c1cc2c(C)nc3ccccc3c2o1 | 18 nM (active)

Compound | max dye-equivalent concentration
Cc1cccc(-n2nc3c(c2NC(=O)c2ccc(Br)o2)CSC3)c1C | inactive
Cc1ccc(-n2nc3cc(Cl)c(NC(=O)c4ccco4)cc3n2)cc1 | 52 nM (active)
Cc1noc(C)c1CSc1nc2cc(S(=O)(=O)N3CCOCC3)ccc2o1 | inactive
COc1ccc(NC(=O)N2CC3(CCN(C(=O)c4cccn4C)CC3)C2)cc1 | inactive
O=C(O)c1cccc(S(=O)(=O)NCCO)c1 | inactive
C=CCn1c(SCc2nnc(-c3ccccc3)o2)nnc1C(O)c1ccccc1 (stereo unspecified) | inactive
COCCCNC(=O)CSc1nc2ccc(N3CCOCC3)cc2c(=O)n1CCc1ccccc1 | 69 nM (active)
O=C(OCc1nnc(-c2ccccc2)o1)c1ccc2c(c1)C(=O)N(CCc1ccccc1)C2=O | inactive
CCOC(=O)C1(Cc2ccc(O)cc2)NC(c2ccccc2F)C2C(=O)N(C)C(=O)C21 (stereo unspecified) | inactive
CCCc1cc(=O)n2[nH]c(SCc3ccccc3)nc2n1 | inactive
O=S1(=O)CCN2C(=N1)SC1=C2CCN(Cc2ccccc2)C1 | inactive
O=C(NCc1ccco1)c1nc2ncccn2n1 | inactive
CSCCC(NC(=O)C1CCC(C)CC1)C(=O)NCc1ccco1 (stereo unspecified) | inactive
O=C(CCn1c(=S)[nH]c2ccccc2c1=O)NCCCN1CCCC1=O | inactive
O=C1CSC(=O)N1CCOCCN1C(=O)CSC1=O | inactive
O=C(NCc1cccnc1)c1cn(-c2ccccc2)nc1-c1cccs1 | inactive
CCOC(=O)N1CCN(C(=O)c2cn(C)c3ccc(S(=O)(=O)N4CCCC4)cc3c2=O)CC1 | inactive
O=c1[nH]c(=O)n([C@H]2C[C@H](O)[C@H](CO)O2)cc1Br | inactive
Cc1ccc(C)c(NC(=O)C2CC(=O)N(C(C)C)C2)c1 (stereo unspecified) | inactive
CCNC(=O)CCc1nc(-c2ccc(C(C)(C)C)cc2)no1 | inactive
C=C(Br)CN1CCN(CC(=C)Br)CC1 | inactive
COc1ccc(Cl)cc1NC(=O)C1CC(=O)N(c2ccc(F)cc2)C1 (stereo unspecified) | inactive

Compound | max dye-equivalent concentration
CCOC(=O)N1CCN(C(=O)c2n[nH]c(=O)c3ccccc23)CC1 | inactive
COC(=O)c1ccc(C2CC(=O)Nc3cc(OC)c(OC)cc32)cc1 (stereo unspecified) | inactive
COc1ccc(OCCCON2C(=O)c3ccccc3C2=O)cc1 | inactive
Cc1cc(C)cc(NC(=O)N2CCC(NC(=O)c3ccc(F)cc3)CC2)c1 | inactive
COc1ccc(CNC(=O)c2cc3c(=O)n4ccccc4nc3n(CC3CCCO3)c2=N)cc1 (stereo unspecified) | 290 nM (active)
CCCCCN(C(=O)NC(=O)Nc1ccccc1OC)S(C)(=O)=O | inactive
O=C(Nc1ccc2c(c1)OCCO2)c1ccncc1 | inactive
O=C(NCc1ccco1)c1cnn2c(C(F)(F)F)cc(-c3ccco3)nc12 | 300 nM (active)
COc1cccc(-c2nnc(N(C)C(=O)c3ccno3)s2)c1 | 32 nM (active)
COc1ccccc1-c1cc(NCc2cccs2)ncn1 | inactive
CC(=O)c1c(C)n(-c2ccc(N(C)C)cc2)c2ccc(OCC(N)=O)cc12 | inactive
CSCCC1NC2(C(=O)Nc3ccc(Cl)cc32)[C@@H]2C(=O)N(C3CCCC3)C(=O)[C@H]12 (stereo partly specified) | inactive
CCCC[C@H]1C(=O)N(c2ccccc2)N(c2ccc(O)cc2)C1=O | inactive
COc1ccccc1NC(=O)C1=C(C)Nc2nnnn2C1c1cccc(Br)c1 (stereo unspecified) | inactive
O=C(NC1CCCCC1)C1c2ccccc2C(=O)N1Cc1ccco1 (stereo unspecified) | inactive
Cc1cc(C)c2nc(N3CCCC3)c(C#N)cc2c1 | 130 nM (active)
O=C(CSc1nnc2scc(-c3ccc(F)cc3)n12)NCc1ccco1 | inactive
COc1ccccc1CNCc1cccs1 | inactive
